Results as given in the supplement of paper PMC5919970.
Counter-ions that a name gives are not always drawn. The full ranking holds about 2,000 compounds; the median of “fractional viability relative to vehicle” is about 0.91, and the lowest 2% start at about 0.045. The list comes from a sample in which the lowest values are over-represented; it also holds similar structures and randomly drawn compounds.

Test system: TYKNU
Assay: fractional viability relative to vehicle; TYKNU is a high-grade serous ovarian cancer line; higher = less growth inhibition
Details: 72 h
Procedure, shortened: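 TYKNU control cells or lentiCRISPRv2 knockout derivatives were seeded at 500 cells per well into drug-stamped 384-well plates holding a ~2100-compound library at 2 or 10 μM, in duplicate. Cells were grown at 37 °C in 5% CO2 in RPMI 1640 with 10% FBS, and drug treatment lasted 72 h. Viability was read by Cell Titer Glo luminescence. Duplicate treatment wells were averaged and normalised to duplicate control wells from the same plate position.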

[1] = 2uM, genotype: DNM1L knockout (sgDNM1L #1)
[2] = 2uM, genotype: sgCTRLA1 (non-targeting control)
[3] = 10uM, genotype: DNM1L knockout (sgDNM1L #1)
[4] = 10uM, genotype: sgCTRLA1 (non-targeting control)

| SMILES | fractional viability [1] | fractional viability [2] | fractional viability [3] | fractional viability [4] |
| --- | --- | --- | --- | --- |
| O=C(Nc1nc2cccc(-c3ccc(CN4CCS(=O)(=O)CC4)cc3)n2n1)C1CC1 [Filgotinib (GLPG0634)] | 0.73 | 0.849 | 0.493 | 0.573 |
| CC(=O)Oc1ccccc1C(=O)O [Aspirin] | 0.863 | 1.09 | 1.01 | 1.05 |
| CC(=O)OCOC(=O)CN(CC(=O)OCOC(C)=O)c1ccccc1OCCOc1ccccc1N(CC(=O)OCOC(C)=O)CC(=O)OCOC(C)=O | 0.391 | 0.569 | 0.0416 | 0.0639 |
| O=C(NNc1nc2cc(F)ccc2n2cccc12)c1cnccn1 | 0.358 | 0.282 | 0.269 | 0.247 |
| Nc1c(CC(=O)O)cccc1C(=O)c1ccc(Br)cc1 [Bromfenac Sodium] | 0.888 | 1.1 | 0.801 | 1.05 |
| CCN(CC)CCNC(=O)c1c(C)[nH]c(/C=C2\C(=O)Nc3ccc(F)cc32)c1C [Sunitinib] | 0.544 | 0.67 | 0.0734 | 0.0439 |
| CCN(CC)CCNC(=O)c1c(C)[nH]c(/C=C2\C(=O)Nc3ccc(F)cc32)c1C [Sunitinib Malate] | 0.853 | 0.819 | 0.169 | 0.122 |
| Cc1[nH]c(/C=C2\C(=O)Nc3ccccc32)c(C)c1CCC(=O)O [TSU-68 (SU6668, Orantinib)] | 0.962 | 1.11 | 0.869 | 1.02 |
| CCN(CC)CCNC(=O)c1ccc(N)cc1 [Procainamide HCl] | 0.791 | 1 | 0.633 | 0.929 |
| O=C(c1ccc(F)c(F)c1Nc1ccc(I)cc1F)N1CC(O)([C@@H]2CCCCN2)C1 [Cobimetinib (GDC-0973, RG7420)] | 0.814 | 1.03 | 0.942 | 0.846 |
| Nc1ccc2ncnc(NCCc3ccc(Oc4ccccc4)cc3)c2c1 | 0.604 | 0.444 | 0.596 | 0.43 |
| COc1ccc(/C=C\c2cc(OC)c(OC)c(OC)c2)cc1O [Combretastatin A4] | 0.11 | 0.122 | 0.111 | 0.073 |
| COc1cc(/C=C/C(=O)N2CCN(CC(=O)N3CCCC3)CC2)cc(OC)c1OC [Cinepazide maleate] | 1.08 | 0.973 | 1.1 | 1.02 |
| COc1cc(/C=C/C(=O)N2CCC=CC2=O)cc(OC)c1OC [Piperlongumine] | 0.302 | 0.319 | 0.0446 | 0.0292 |
| COc1ccc2cc(OCC3(C(=O)O)CN(C(=O)c4ccc(F)cc4)C3)ccc2c1 | 0.822 | 1.12 | 0.788 | 1.11 |
| COCCOc1ccc2c(c1)ncn2-c1ccc2cccc(N3CCC(N)CC3)c2n1 | 0.892 | 0.893 | 0.13 | 0.139 |
| Cc1cc(C)c(CNC(=O)c2cc(-c3ccc(N4CCN(C)CC4)nc3)cc3c2c(C)cn3C(C)C)c(=O)[nH]1 | 0.782 | 1.03 | 0.669 | 0.609 |
| O=C(NC1CC1)c1cc(-c2cccs2)on1 [Isoxazole 9 (ISX-9)] | 0.927 | 0.844 | 0.795 | 0.662 |
| CC(CNC(=O)c1cccnc1)NC(=O)c1cccnc1 (stereo unspecified) [Nicaraven] | 0.754 | 1.07 | 0.726 | 0.99 |
| CCCS(=O)(=O)Nc1ccc(F)c(C(=O)c2c[nH]c3ncc(-c4ccc(Cl)cc4)cc23)c1F [Vemurafenib (PLX4032, RG7204)] | 1.05 | 1.26 | 0.823 | 0.974 |

| SMILES | fractional viability [1] | fractional viability [2] | fractional viability [3] | fractional viability [4] |
| --- | --- | --- | --- | --- |
| COc1ncc(-c2ccc3nccc(-c4ccnnc4)c3c2)cc1NS(=O)(=O)c1ccc(F)cc1F | 0.446 | 0.184 | 0.0665 | 0.0352 |
| COC(=O)N[C@H](C(=O)N1CCC[C@H]1c1ncc(-c2ccc(-c3ccc(-c4cnc([C@@H]5CCCN5C(=O)[C@@H](NC(=O)OC)C(C)C)[nH]4)cc3)cc2)[nH]1)C(C)C | 1.04 | 1 | 0.511 | 0.654 |
| CS(=O)(=O)CCNCc1ccc(-c2ccc3ncnc(Nc4ccc(OCc5cccc(F)c5)c(Cl)c4)c3c2)o1 | 1.08 | 1.02 | 0.179 | 0.303 |
| C=CC(=O)Nc1ccc2ncnc(Nc3cccc(Br)c3)c2c1 | 0.927 | 0.921 | 0.248 | 0.317 |
| C=CC(=O)Nc1ccc2ncnc(Nc3ccc(OCc4cccc(F)c4)c(Cl)c3)c2c1 | 0.704 | 0.853 | 0.044 | 0.0416 |
| COCC(=O)NC/C=C/c1ccc2ncnc(Nc3ccc(Oc4ccc(C)nc4)c(C)c3)c2c1 | 1.07 | 1.08 | 0.886 | 1.06 |
| Cc1c(Cn2c(C)nc3c(C(=O)O)cc(N4CCOCC4)cc32)cccc1C(F)(F)F | 0.754 | 0.989 | 0.83 | 0.849 |
| CC[C@@H]([C@H](C)O)n1ncn(-c2ccc(N3CCN(c4ccc(OC[C@@H]5CO[C@@](Cn6cncn6)(c6ccc(F)cc6F)C5)cc4)CC3)cc2)c1=O [Posaconazole] | 0.919 | 1.13 | 0.868 | 1.05 |
| C=CC(=O)Nc1cccc(Oc2nc(Nc3ccc(N4CCN(C)CC4)cc3OC)ncc2Cl)c1 | 0.754 | 0.963 | 0.345 | 0.492 |
| C=CC(=O)Nc1ccc(CN2C(=O)N(c3cc(OC)cc(OC)c3)Cc3cnc(Nc4ccc(N5CCN(C)CC5)cc4)nc32)cc1 | 0.926 | 0.803 | 0.0593 | 0.0423 |
| C=CC(=O)Nc1cccc(Oc2nc(Nc3ccc(N4CCN(C)CC4)cc3)ncc2Cl)c1 | 0.338 | 0.355 | 0.157 | 0.146 |
| CCC(=O)Nc1cccc(Oc2nc(Nc3ccc(N4CCN(C)CC4)cc3OC)ncc2Cl)c1 | 0.867 | 0.981 | 0.303 | 0.347 |
| C=CC(=O)Nc1cccc(Sc2nc(Nc3ccc(N4CCN(C)CC4)cc3)ncc2Cl)c1 | 0.965 | 0.898 | 0.0379 | 0.0337 |
| C=CC(=O)Nc1cccc(Nc2nc(Nc3ccc(N4CCN(C(C)=O)CC4)cc3OC)ncc2C(F)(F)F)c1 | 0.528 | 0.856 | 0.24 | 0.235 |
| C[C@@H](Nc1cc(F)cc(F)c1)c1cc(C(=O)N(C)C)cc2c(=O)cc(N3CCOCC3)oc12 | 0.647 | 0.847 | 0.701 | 0.566 |
| CN(C)C/C=C/C(=O)Nc1cc2c(Nc3ccc(F)c(Cl)c3)ncnc2cc1O[C@H]1CCOC1 [Afatinib (BIBW2992) Dimaleate] | 0.77 | 0.984 | 0.77 | 0.767 |
| CN(C)C/C=C/C(=O)Nc1cc2c(Nc3ccc(F)c(Cl)c3)ncnc2cc1O[C@H]1CCOC1 [Afatinib (BIBW2992)] | 0.578 | 0.809 | 0.0953 | 0.0868 |
| O=S(=O)(N=Cc1c(O)ccc2ccccc12)c1cccs1 | 0.71 | 0.953 | 0.696 | 0.77 |
| NC(=O)c1noc([C@H](CCCC2CCCCC2)CC(=O)NO)n1 | 0.928 | 1.03 | 0.623 | 0.827 |
| CNS(=O)(=O)Nc1nccc(Cc2c(C)c3ccc(Oc4ncccn4)cc3oc2=O)c1F | 0.326 | 0.304 | 0.239 | 0.199 |

| SMILES | fractional viability [1] | fractional viability [2] | fractional viability [3] | fractional viability [4] |
| --- | --- | --- | --- | --- |
| Cc1cc2c(F)c(Oc3ncnn4cc(OC[C@@H](C)O)c(C)c34)ccc2[nH]1 | 0.804 | 0.956 | 0.487 | 0.469 |
| COc1cc2c(Oc3ccc4[nH]c(C)cc4c3F)ncnc2cc1OCCCN1CCCC1 [Cediranib (AZD2171)] | 0.99 | 0.847 | 0.0461 | 0.0421 |
| COc1cc2ncnc(Nc3ccc(F)c(Cl)c3)c2cc1OCCCN1CCOCC1 [Gefitinib (ZD1839)] | 1 | 1.11 | 0.492 | 0.555 |
| Cc1ncc(CCCN(C)C)cc1Nc1ncc2c(n1)-c1ccc(C(F)(F)F)cc1NC(=S)C2 | 0.211 | 0.231 | 0.259 | 0.251 |
| CC(C)(C)C[C@@H]1N[C@@H](C(=O)N[C@H]2CC[C@H](O)CC2)[C@H](c2cccc(Cl)c2F)[C@]12C(=O)Nc1cc(Cl)ccc12 | 0.274 | 0.277 | 0.259 | 0.225 |
| CCN(CC)CCN(Cc1ccc(-c2ccc(C(F)(F)F)cc2)cc1)C(=O)Cn1c(SCc2ccc(F)cc2)nc(=O)c2c1CCC2 | 0.329 | 0.569 | 0.0156 | 0.00842 |
| CC(C)(C)C(=O)Nc1ccc2c(c1)C(=O)C(=O)c1ccccc1-2 | 0.175 | 0.0968 | 0.0236 | 0.0127 |
| CC(=O)Nc1ccccc1 [Acetanilide] | 0.896 | 1.08 | 0.878 | 1.14 |
| CCCc1nc(C(C)(C)O)c(C(=O)OCc2oc(=O)oc2C)n1Cc1ccc(-c2ccccc2-c2nnn[nH]2)cc1 [Olmesartan Medoxomil] | 0.907 | 0.929 | 1.1 | 1.02 |
| CC(C)(C)C#Cc1cc(N(C(=O)[C@H]2CC[C@H](C)CC2)[C@H]2CC[C@H](O)CC2)c(C(=O)O)s1 [VX-222 (VCH-222, Lomibuvir)] | 0.983 | 1.03 | 0.818 | 0.95 |
| NC(=O)c1cnc(N[C@@H]2CCCC[C@@H]2N)nc1Nc1cccc(-n2nccn2)c1 | 0.751 | 0.853 | 0.185 | 0.142 |
| Fc1ccc(CNc2ncnc3ccc(F)cc23)cc1 [Spautin-1] | 0.675 | 0.763 | 0.67 | 0.447 |
| O=C(NNc1ccccc1)c1ccncc1 | 0.723 | 0.931 | 0.801 | 0.659 |
| O=C(/C=C/c1ccc2ccccc2n1)c1ccncc1 | 0.0494 | 0.0683 | 0.0258 | 0.0162 |
| NNC(=O)c1ccncc1 [Isoniazid] | 0.893 | 1.14 | 0.875 | 1.06 |
| Cc1ccc(NC(=O)Nc2cc(C(F)(F)F)ccc2F)cc1Nc1ccc2c(c1)NC(=O)/C2=C\c1ccc[nH]1 | 0.873 | 0.905 | 0.918 | 0.825 |
| CCOC(=O)c1c(CSc2ccccc2)n(C)c2cc(Br)c(O)c(CN(C)C)c12 [Arbidol HCl] | 0.913 | 1.07 | 0.611 | 0.645 |
| CCOC(=O)[C@H](CCc1ccccc1)N[C@@H](C)C(=O)N1C(=O)N(C)C[C@H]1C(=O)O [Imidapril HCl] | 0.976 | 1.1 | 0.958 | 1.17 |
| CC(C)C[C@H](NC(=O)CNC(=O)c1cc(Cl)ccc1Cl)B1OC(=O)C(CC(=O)O)(CC(=O)O)O1 | 0.13 | 0.0935 | 0.0814 | 0.0756 |
